From the supplement of paper PMC6555819 come the findings set out here.

What all share (assay): PBM binding z-score (relative to random genomic background probes); higher = stronger binding; sequences stand for … in GC…GCGATTGACAGCGTAGAATGAAGG
The subject of experiment [1] is RARb homodimer (NR concentration 270 nM). In a few lines: (§1)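 Each nuclear receptor dimer, without ligand, was incubated for 1 h on custom Agilent 4×180K protein-binding microarrays. Binding was detected with antibodies against each partner (one per run), and scanned fluorescence was regression-normalized. The binding z-scores are referenced to random human genomic background probes.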

For experiment [2], the system named is RARg:RXRa (NR concentration 270 nM, RXRa partner concentration 90 nM). In a few lines: as §1
Experiment [3] has as its system RARg homodimer (NR concentration 270 nM). In short, it runs like this: as §1
Experiment [4] has as its system RXRa DBDmut IVT, anti-RXR (DBD mutation: RXRa K156A/R161A, NR concentration 90 nM). In a few lines: as §1
For experiment [5], the system named is RXRa homodimer (NR concentration 180 nM). In a few lines: as §1
The subject of experiment [6] is THRa:RXRa (NR concentration 90 nM, RXRa partner concentration 90 nM). In short, it runs like this:
as §1

For experiment [7], the system named is THRa homodimer (NR concentration 90 nM). In a few lines:
as §1

Experiment [8] concerns VDR homodimer (NR concentration 270 nM). In a few lines: as §1

For the sequence CCTCCAAGGTCAAAGGTCAGTGAAGAGATGACGG, the PBM binding z-score in experiment [1] worked out at 5.51; in experiment [2] it was 8.61; in experiment [3], 7.7; in experiment [4], 3.97; in experiment [5] it was 10; in experiment [6], 4.65. The PBM binding z-score came to 2.63 in experiment [7] and 3.92 in experiment [8].
For CAAACTAGGTGAAGGTCAAAGTCGGTTTGTGCCA, the PBM binding z-score in experiment [1] is 3.92; in experiment [2], 4.07; in experiment [3] it was 4.37; in experiment [4] it was 1.5; in experiment [5], 4.34; in experiment [6], 3.14. Further, the PBM binding z-score in experiment [7] came to 0.696; in experiment [8], 2.23.
On to TAGCCTAGGTCAGATAGGGCCAGTATACGCTATA, for which the PBM binding z-score was 1.93 in experiment [1]; 2.8 in experiment [2]; 3.74 in experiment [3]; -0.288 in experiment [4]; 1.41 in experiment [5]; 4.03 in experiment [6]. In addition, the PBM binding z-score in experiment [7] was 0.0301; in experiment [8], -0.0363.
For the sequence GCTAGTTGGTCAGTAAAAGGTCACCCACCGGTCG, the PBM binding z-score in experiment [1] is 5.12; in experiment [2], 5.56; in experiment [3], 4.94; in experiment [4], -0.12; in experiment [5], 5.13; in experiment [6], 3.42. The PBM binding z-score in experiment [7] was found to be 1.89; in experiment [8], 1.26.
As to CAGCCTAGGTCAGGGCCAGTATCGGAGGAACGTT, the PBM binding z-score in experiment [1] was 2.85; in experiment [2] it was 3.16; in experiment [3], 4.2; in experiment [4] it was -0.106; in experiment [5], 1.55; in experiment [6] it was 1.96. Moreover, the figures for the PBM binding z-score in experiment [7] and in experiment [8] were 0.58 and -0.476, respectively.
For the sequence GCGTCTGGGGCATCAGCAGGTTACCATAACTTAA, the PBM binding z-score in experiment [1] was 0.953; in experiment [2] it was 0.859; in experiment [3] it was 0.544; in experiment [4], 0.254; in experiment [5] it was 0.243; in experiment [6], 1.06. Moreover, the PBM binding z-score in experiment [7] was -0.103; in experiment [8], -0.379.
For the sequence GCTCGGAGAACAAGGTCAGAGCTTTGTCCGTAGA, the PBM binding z-score in experiment [1] amounted to 2.36; in experiment [2], 2.39; in experiment [3], 2.24; in experiment [4], 0.418; in experiment [5] it was 2.16; in experiment [6], 2.58. Moreover, the PBM binding z-score was found to be 0.95 in experiment [7] and 0.151 in experiment [8].
Consider CCTTCTGGGCCAAAAAGGTCATTGATGCCGATAA, for which the PBM binding z-score in experiment [1] turned out to be 4.2; in experiment [2], 4.63; in experiment [3] it was 4.26; in experiment [4], 1.29; in experiment [5] it was 4.8; in experiment [6] it was 2.87. For the same sequence, the PBM binding z-score in experiment [7] came to 0.411; in experiment [8], 2.86.
Take GATACAGGGTCAGCTATAGGCCAGAGTATGGAAA: the PBM binding z-score in experiment [1] was found to be 2.93; in experiment [2], 5.42; in experiment [3], 4.73; in experiment [4] it was 1.34; in experiment [5] it was 4.02; in experiment [6], 2.6. Further, the PBM binding z-score came to 0.272 in experiment [7] and 0.536 in experiment [8].
For the sequence AATACAGGGTCACTAAGCCAGAGTAGGTACGAAT, the PBM binding z-score was determined as 3.03 in experiment [1]; 5.07 in experiment [2]; 4.83 in experiment [3]; 2.77 in experiment [4]; 5.39 in experiment [5]; 3.33 in experiment [6]. Further, the PBM binding z-score in experiment [7] amounted to 1.13; in experiment [8], 2.35.
On to AGTCAAAGTTCACTAGGTAAGGTAAGATTCAGCT, for which the PBM binding z-score stood at 3.88 in experiment [1]; 4.78 in experiment [2]; 6.02 in experiment [3]; 4.18 in experiment [4]; 3.95 in experiment [5]; 2.51 in experiment [6]. Also, the PBM binding z-score worked out at 1.03 in experiment [7] and 3.36 in experiment [8].
For the sequence ACAGACAGGTGATGAAGGTAACTTAGGCTATCAT, the PBM binding z-score in experiment [1] was 0.348; in experiment [2] it was 0.286; in experiment [3] it was 0.467; in experiment [4], -0.093; in experiment [5] it was 0.298; in experiment [6], 0.532. Further, the PBM binding z-score in experiment [7] amounted to 0.0402; in experiment [8], 0.0918.
Turning to ATCTCTAGGTAAGACTCAGTTCGGTGAAGAACGC, the PBM binding z-score is 0.505 in experiment [1]; 0.0648 in experiment [2]; 0.192 in experiment [3]; 0.349 in experiment [4]; -0.00788 in experiment [5]; 0.483 in experiment [6]. Moreover, the PBM binding z-score in experiment [7] is 0.697; in experiment [8], 0.648.
Turning to CAAACTAGGTCAAGAGGTCAAAGACCGCTTCCCG, the PBM binding z-score stood at 5.76 in experiment [1]; 8.18 in experiment [2]; 7.8 in experiment [3]; 2.18 in experiment [4]; 8.47 in experiment [5]; 4.39 in experiment [6]. Further, the PBM binding z-score amounted to 2.18 in experiment [7] and 3.76 in experiment [8].
